Sampled rows, rich in hits. Any-hit rate of the full collection: about 2.3%.
Shn3 3UTR inh = Schnurri-3 reporter inhibition in Clone20 osteoblasts | Clone20 osteoblast Shn3 3'UTR firefly luciferase, 24 h | inhibition, % at 12.5 µM | 360,000 compounds, 0.52% hits;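 active = mean inhibition of at least 75% with every replicate also reaching 75%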;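 note: 0% = median of neutral control wells and 100% = pilot-screen positive control compound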
aSyn 5UTR inh = 5' untranslated region of α-synuclein, MLPCN primary screen | alpha-synuclein 5'UTR reporter, inhibitor activity | AID 1813 | inhibition, % (tested at 7.5 µM) | 300,000 compounds, 0.82% hits; in the data active = inhibition above about 60%;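 note: H4 neuroglioblastoma cells stably carrying SNCA 5'UTR luciferase fusion; 0% = DMSO wells and 100% = positive control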
Jurkat NFkB inh = inhibitors of the PMA/ionomycin-induced NF-kB reporter in Jurkat cells | PMA/ionomycin-induced NF-kB luciferase reporter, luminescence | inhibition, % at 4 µM | 330,000 compounds, 0.53% hits | AID 435003; in the data active = inhibition above about 50%
697 NFkB inh = inhibitors of the PMA/ionomycin-induced NF-kB reporter in 697 B cells; 330,000 compounds, 0.33% hits; 697 B-cell NF-kB luciferase reporter, 16 h; inhibition, % at 4 µM; AID 435022; in the data active = inhibition above about 35%
Gli-Sufu antag = blocks Gli-Sufu signaling in a luciferase reporter; Sufu-KO-LIGHT fibroblasts, Gli luciferase reporter luminescence; inhibition, % at 5 µM; 340,000 compounds, 0.74% hits;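 active = inhibition above about 55%, limit read from the data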;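 note: 0% = DMSO-treated cells and 100% = wells with medium but no cells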
TAG inh = inhibitors of triacylglycerol accumulation. H9c2 cells, Nile Red lipid (TAG) fluorescence; cells loaded with 200 µM oleic acid. inhibition, % at 12.5 µM. 230,000 compounds, 0.66% hits;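 active = pattern-corrected inhibition of lipid staining of at least 50% with the nuclear-stain viability signal not falling by more than 50%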;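 note: 0% = DMSO wells and 100% = triacsin C control wells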
H9c2 TAG conf = triacylglycerol accumulation inhibition, confirmation; shares compounds with TAG inh; H9c2 lipid accumulation, Nile Red fluorescence; cells loaded with 200 µM oleic acid; inhibition, % at 12.5 µM; 990 compounds, 71% hits; AID 651629;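 active = mean inhibition across replicates of 40% or more; inactive = mean inhibition below 40%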;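 note: plate controls were DMSO only wells for no effect and Triacsin C treated wells for full effect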
* hit, by the source's call; nt = not tested or not shown.

SMILES	Shn3 3UTR inh	aSyn 5UTR inh	Jurkat NFkB inh	697 NFkB inh	Gli-Sufu antag	TAG inh	H9c2 TAG conf
Cc1ccc(-n2nnnc2CNC(=O)c2ccc([N+](=O)[O-])o2)cc1C	6	-98	23	-7	7	60	nt
Cc1nnc(SCC(=O)OC2CC(C)CCC2C(C)C)[nH]c1=O (stereo not drawn)	1	26	-2	3	2	6	nt
CC1(C(=O)NCc2cccs2)Cc2c(-c3ccc4c(c3)OCO4)ccnc2O1 (stereo not drawn)	-19	nt	nt	nt	nt	54*	52*
COC(=O)N(C)c1nc2ccccc2s1	-57	-77	-22	-11	3	6	nt
O=C(N/N=C/c1ccc(Cl)cc1)c1sccc1OCc1ccc(F)cc1	3	73*	42	-2	4	50*	54*
Oc1ccc(C[C@H]2CNC(=S)N2CC2CCCN2C[C@H](Cc2ccc(O)cc2)N2C[C@H](Cc3ccc(O)cc3)N(CC3CCCCCC3)C2=S)cc1 (stereo partly drawn)	72	nt	nt	nt	11	76*	72*
O=C1c2ccccc2C(=O)c2c1ccc(C(=O)N1CCCCC1)c2NCCO	10	16	-2	11	-18	83*	83*
CCOC(CNC(=O)c1cc2c(=O)n(CC)c3ccccc3c2s1)OCC	-11	-16	8	16	11	nt	nt
OCC1(Cc2ccccc2)CCCN(C2CCCC2)C1 (stereo not drawn)	-9	6	-2	11	-7	-15	nt
COc1cc(C2C3=C(COC3=O)Oc3cc4c(cc32)OCO4)ccc1O (stereo not drawn)	9	nt	nt	nt	23	55*	71*
c1ccc(OCCNc2nc(NCC3CC3)nc3cc(-c4ccccc4)sc23)cc1	64	nt	nt	nt	nt	57*	41*
Cc1cc(NC(=O)c2sccc2C)n(-c2nc3ccccc3[nH]2)n1	7	26	-5	-13	2	64*	59*
CC(C)CC(N)c1csc(NC(=O)Nc2ccccc2Cc2ccccc2)n1 (stereo not drawn)	31	nt	nt	nt	nt	114*	69*
CCOC(=O)C1CCN(C(=O)C2(NC(=O)Nc3ccccc3Cl)CCCCC2)CC1	-11	2	15	-10	5	70*	38
CC(C)(O)c1[nH]c2ccc(C(F)(F)F)cc2c1C(C)(C)O	-8	-42	-13	-23	3	nt	nt
CCN1CCN(CC(O)COc2ccc(C(C)=O)cc2)CC1 (stereo not drawn)	-3	13	2	17	3	9	nt
O=C(NCc1nnnn1-c1ccc(F)cc1)c1ccc([N+](=O)[O-])o1	-27	-136	18	1	19	65*	82*
O=C(c1ccoc1)N1CCN(c2cc(-c3ccccc3)nc3cc(-c4ccc(Br)cc4)nn23)CC1	49	nt	nt	nt	nt	75*	65*
CCn1cc(C(=O)NC(C)C23CC4CC(CC(C4)C2)C3)cn1 (stereo not drawn)	-19	20	6	9	6	nt	nt
FC(F)Oc1ccc(-c2csc(NNC3=NCCCCC3)n2)cc1	-5	-49	-7	9	14	119*	125*
O=C(NN1CCOCC1)c1sc2cccc(F)c2c1Cl	-27	-12	-2	10	0	-4	nt
C#CCN(C[C@H]1[C@H](OC(=O)NCCCCCC)[C@H](OC(=O)NCCCCCC)C[C@@H](C(=O)OC)[C@H]1C(=O)OC)S(=O)(=O)c1ccc(C)cc1	20	nt	nt	nt	nt	80*	88*
O=C(CN1C(=O)/C(=C\c2ccccc2Cl)Oc2ccccc21)NCc1cccnc1	-1	-13	-14	-11	-8	2	nt
O=C(CSc1ccc(-c2cccc([N+](=O)[O-])c2)nn1)N1CCCC1	-6	-18	-24	-10	3	60*	3
COc1ccc(Cc2[nH]n3c(=O)cc(C)nc3c2-c2ccccc2)cc1	45	9	8	23	-4	6	nt
SMILES	Shn3 3UTR inh	aSyn 5UTR inh	Jurkat NFkB inh	697 NFkB inh	Gli-Sufu antag	TAG inh	H9c2 TAG conf
C[C@@H]1CN([C@@H](C)CO)C(=O)c2cc(N(C)C)ccc2O[C@@H]1CN(C)Cc1ccncc1	3	nt	1	-9	-5	61*	11
CCOc1ccc2nc(NC(=O)CN3CCN(C)CC3)sc2c1	-51	-35	-44	-9	-9	68*	38
CN1CCN(C(=O)c2cnc(Cc3c[nH]c4ccccc34)c(I)c2)CC1	-10	nt	nt	nt	nt	-5	nt
COc1ccc(-c2nc(NC(=O)C3CCN(c4nc5ccccc5o4)CC3)sc2C)cc1	54	-4	18	-13	26	66*	58*
CCCCN(C)C(=O)c1ccc(Nc2nc(C(N)CCc3ccccc3)cs2)nc1 (stereo not drawn)	16	nt	nt	nt	nt	11	nt
CC(C)C[C@H]1CNC(=S)N1CC1CCCN1C[C@H](CC(C)C)N1C[C@H](CC(C)C)N(CCc2ccccc2)C1=S (stereo partly drawn)	56	nt	nt	nt	9	74*	82*
O=C(Oc1ccc(-c2nnco2)cc1)c1ccc(Br)o1	-2	-6	0	14	39	1	nt
CCN(CC)c1cc2nc(C)n(Cc3ccccc3)c(=O)c2cc1NC(=O)C1CC1	9	24	-25	1	1	25	nt
Cc1ccc(/C=N/NC(=O)CSc2nc3ccccc3c(=O)n2-c2ccccc2)s1	-3	16	39	2	0	nt	nt
Cc1cccc(NC(=O)CCNC(=O)c2ccco2)c1C	7	-2	5	8	-9	9	nt
COc1ccc(-c2nc3ccc(Cl)cn3c2NC2CCCCC2)cc1SC1CCCCC1	15	nt	0	-40	-2	63*	70*
NC(=O)c1ccc(N=Nc2c(-c3ccccc3)[nH]n(-c3ccccc3)c2=O)cc1	nt	23	4	-4	nt	nt	nt
COc1cccc(C2=CC(=O)C[C@H](c3ccc4c(c3)OCO4)C2)c1	1	nt	11	5	-3	nt	nt
Cc1cc(N/N=C/c2ccc(F)cc2)nc(-n2nc(C)cc2C)n1	17	9	4	-13	4	57*	53*
COc1ccc(-n2ncc3c2CC(C)(C)CC3NC(=O)Cc2nonc2C)cc1 (stereo not drawn)	19	-1	8	6	-2	nt	nt
COC(=O)Nc1ccc(S(=O)(=O)N2CCCC(C(=O)N3CCCCCC3)C2)cc1 (stereo not drawn)	25	2	-16	-3	10	13	nt
CC(C)NC(=O)N(C)C[C@H]1Oc2cc(C#Cc3ccc(F)cc3)ccc2S(=O)(=O)N([C@H](C)CO)C[C@H]1C	0	nt	nt	nt	nt	56*	63*
O=S(=O)(/N=S1/CC=CCN1S(=O)(=O)c1ccccc1)c1ccccc1 (stereo not drawn)	52	-11	-2	24	3	nt	nt
O=C(Nc1ccccc1N1CCN(c2ccccc2)CC1)C12CC3CC(CC(C3)C1)C2	26	2	-4	-2	-2	-10	nt
